# Measured values reported in PubChem BioAssay AID540363 (National Center for Advancing Translational Sciences (NCATS), 2011).
# Results filed as inconclusive are left out. Calls of active or inactive are those of the source. The call rests on the fitted dose curve; in most records, active means well fitted cell-killing curve with a large enough effect; inconclusive means small, poorly fitted or top-dose-only effect; inactive means flat fitted curve, though single readings scatter.
# Assay: PC3M Cytotoxicity Assay for Compounds that Inhibit the Perinuclear Compartment: Chemistry Optimization Followup
# Details: PC3M-GFP viability, ATPLite luminescence, 24 h; series mostly up to 46.1 µM
# Description: The perinucleolar compartment (PNC) is a non-membrane-bound nuclear subdomain that is associated with but structurally distinct from the nucleolus. The PNC is a heritable trait, in which the number of PNCs per cell in daughter cells often mimics that of their mother cells. The PNC is heterogeneous in shape, is stable through interphase, disassembles during mitosis, and reassembles in early G1. The PNC is concentrated with newly synthesized RNA polymerase III (pol III) RNAs (MRP RNA, RNAse P H1 RNA, hY RNAs[hY1, 2, 5], Alu RNA, and SRP [7SL] RNA) and RNA binding proteins (nucleolin, PTB, CUG-BP, KSRP, Raver1, Raver2, and Rod). […] Extensive in vitro studies have shown that the PNC is unique to tumor cells and preferentially forms in tumor cells derived from solid tissues. Examination of cancer cell lines from various origins and malignant capacities has shown that PNC prevalence correlates with the malignancy of tumors and has the potential to be developed as a pan-cancer prognostic marker. […] Although the PNC is associated with a DNA locus and a handful of components have been identified, much remains to be investigated regarding the structure and function of the PNC and its mechanistic link to cancer. We have previously shown that PNC prevalence reduction is a valid strategy to identify compounds that can be used to study the structure and function of the PNC. It is necessary, however, to create a screening platform that is able to test a large number of compounds in an automated fashion. Here we report the development and robustness of an automated whole-cell phenotypic image-based screening assay that is capable of identifying such compounds. We conducted a followup assay to measure the effect of the lead candidates on cell health by measuring ATP levels (ATPLite). The highly metastatic PC3M-GFP reporter cell line was used in this study. NIH Chemical Genomics Center [NCGC] NIH Molecular Libraries Probe Centers Network [MLPCN] MLPCN Grant: MH082371-01A2 Assay Submitter (PI): Sui Huang, Northwestern University, Feinberg School of Medicine, Cell and Molecular Biology, Chicago, Illinois.
# 1. Cells at a density of 75-90% confluency in T175 flasks were harvested using 7 ml TrypLE Express cell dissociation reagent. After dissociation (5 minutes room temperature incubation) 10 ml of complete media was added to the TrypLE/cell suspension. The liquid was transferred to a 50 ml Conical tube and cells were pelleted at 1000 RPM for 5 min. Supernatant was removed and cells were resuspended to a final density of 150-200 cells/ul in complete media. 2. Cells were plated in 5 ul volume (2000 cells/well) into 1536 well White solid bottom plates and allowed to recover and adhere at 37 C in a humidified 5% CO2 incubator for 4 hours. 3. After 4 hour incubation, compound libraries (23 nl of […] in columns 5-48) were transferred to the plates in duplicate using a 1536 well pintool. Camptothecin positive control (59 uM final) was added to column 2 and 1:3 dilutions of camptothecin was added to column 3. DMSO negative controls were present in columns 1 and 4. 4. After a 24 hour incubation in the 37 C incubator, all wells were treated with 3 ul of ATPLite reagent using a multidrop combi dispenser (ThermoFisher). Bubbles that formed during dispensing were removed by spinning the plates for 1 minutre at 1500 RPM on a table top centrifuge. 5. Luminescencent signal was detected on a Viewlux CCD based imager (PerkinElmer) with a clear filter and a 30 second integration time. The PC3M cell line stably expressing the PTB-GFP was provided by Sui Huang of Northwestern University. The media and cell culture reagents were purchased from Invitrogen (Carlsbad, CA), ATPLite came from PerkinElmer.
row,Structure (SMILES),Potency
1,CN(C)CCCn1cnc2c(c(-c3ccccc3)c(-c3ccccc3)n2Cc2ccccc2)c1=N,25 µM (active)
2,N=c1c2c(-c3ccccc3)c(-c3ccccc3)n(CCc3ccccc3)c2ncn1C1CCC(O)CC1 (stereo not given),17.7 µM (active)
3,COCCn1cnc2c(c(-c3ccccc3)c(-c3ccccc3)n2Cc2ccc(OC)cc2)c1=N,17.7 µM (active)
4,C[C@H]([C@@H](O)c1ccccc1)n1cnc2c(c(-c3ccccc3)c(-c3ccccc3)n2Cc2ccccc2)c1=N,15.8 µM (active)
5,COc1ccc(Cn2c(NC=N[C@H](C)[C@@H](O)c3ccccc3)c(C#N)c(-c3ccccc3)c2-c2ccccc2)cc1,19.6 µM (active)
6,CN(C)CCn1cnc2c(c(-c3ccccc3)c(-c3ccccc3)n2Cc2ccccc2)c1=N,17.7 µM (active)
7,CCOC(CCCn1cnc2c(c(-c3ccccc3)c(-c3ccccc3)n2CCc2ccccc2)c1=N)OCC,22.3 µM (active)
8,N=c1c2c(-c3ccccc3)c(-c3ccccc3)n(CCc3ccccc3)c2ncn1[C@H](CO)Cc1ccccc1,19.9 µM (active)
9,COc1ccc(Cn2c(-c3ccccc3)c(-c3ccccc3)c3c(=N)n(CCCCCO)cnc32)cc1,15.8 µM (active)
10,N=c1c2c(-c3ccccc3)c(-c3ccccc3)n(CCc3ccccc3)c2ncn1CCCO,15.6 µM (active)
11,N=c1c2c(-c3ccccc3)c(-c3ccccc3)n(CCc3ccccc3)c2ncn1CCCCCO,17.7 µM (active)
12,CN(C)CCn1cnc2c(c(-c3ccccc3)c(-c3ccccc3)n2CCc2ccccc2)c1=N,15.8 µM (active)
13,CN(C)CCCn1cnc2c(c(-c3ccccc3)c(-c3ccccc3)n2CCc2ccccc2)c1=N,22.3 µM (active)
14,COc1ccc(Cn2c(-c3ccccc3)c(-c3ccccc3)c3c(=N)n(CCCCO)cnc32)cc1,12.5 µM (active)
15,N=c1c2c(-c3ccccc3)c(-c3ccccc3)n(Cc3ccccc3)c2ncn1CC1CCCO1 (stereo not given),19.9 µM (active)
16,COC(Cn1cnc2c(c(-c3ccccc3)c(-c3ccccc3)n2CCc2ccccc2)c1=N)OC,17.7 µM (active)
17,N=c1c2c(-c3ccccc3)c(-c3ccccc3)n(CCc3ccccc3)c2ncn1CC1CCCO1 (stereo not given),11.2 µM (active)
18,COc1ccc(Cn2c(-c3ccccc3)c(-c3ccccc3)c3c(=N)n(CC4CCCO4)cnc32)cc1 (stereo not given),19.9 µM (active)
19,COCCn1cnc2c(c(-c3ccccc3)c(-c3ccccc3)n2CCc2ccccc2)c1=N,15.8 µM (active)
20,CN(C(=O)c1cccs1)c1cccnc1,inactive
